The panel holds about 83,000 compounds, 20% with a hit somewhere; the sample as a whole holds those more often.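 Step 1: grow cells in 96-well plates. Step 2: add test compound at a single concentration. Step 3: incubate 48 h. Step 4: record percent growth.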 Active and inactive are the calls of the source. Rule for the calls: active = growth percent below 10; inactive = the rest.
Columns and labels:
Assay in all cases: NCI-60 one-dose screen, 48 h (100 = growth as untreated, 0 = no growth, -100 = all killed)
Details in all cases: 10 µM unless noted
NCI-H23 lung = test system: NCI-H23 lung
NCI-H226 lung = test system: NCI-H226 lung
NCI-H322M lung = test system: NCI-H322M lung
HOP-62 NSCLC = test system: HOP-62 NSCLC
NCI-H460 lung = test system: NCI-H460 lung
HOP-92 NSCLC = test system: HOP-92 NSCLC
NCI-H522 lung = test system: NCI-H522 lung
A549/ATCC NSCLC = test system: A549/ATCC NSCLC
786-0 renal = test system: 786-0 renal
COLO 205 colon = test system: COLO 205 colon
DU-145 prostate = test system: DU-145 prostate
K-562 leukemia = test system: K-562 leukemia
MALME-3M melanoma = test system: MALME-3M melanoma
MDA-MB-231 breast = test system: MDA-MB-231 breast
RXF 393 renal = test system: RXF 393 renal
SF-268 CNS = test system: SF-268 CNS
SF-295 CNS = test system: SF-295 CNS
SF-539 CNS = test system: SF-539 CNS
UACC-257 melanoma = test system: UACC-257 melanoma
M14 melanoma = test system: M14 melanoma

Measured: growth

C=C1C(=O)O[C@H]2[C@H]1CC/C(COC(=O)NCc1ccc(Cn3c(=O)sn(CCCCC)c3=O)cc1)=C\CC[C@@]1(C)O[C@@H]21
inactive: NCI-H23 lung 78.6% | NCI-H226 lung 75.4% | NCI-H322M lung 93.4% | HOP-62 NSCLC 81.2% | NCI-H460 lung 92.6% | A549/ATCC NSCLC 89.3% | 786-0 renal 32.1% | MDA-MB-231 breast 31.1% | RXF 393 renal 11.6% | SF-268 CNS 78.6% | SF-295 CNS 102% | SF-539 CNS 46.5% | UACC-257 melanoma 47.1%
active: HOP-92 NSCLC -15.6% | NCI-H522 lung -68.6% | COLO 205 colon -20.8% | DU-145 prostate 9.23% | K-562 leukemia 1.16% | MALME-3M melanoma -14.5% | M14 melanoma 2.8%

CN(C)CC1CCC(CN(C)C)C1=O (stereo not given)
inactive: NCI-H23 lung 114% | NCI-H226 lung 101% | NCI-H322M lung 110% | HOP-62 NSCLC 106% | NCI-H460 lung 111% | HOP-92 NSCLC 100% | NCI-H522 lung 95.3% | A549/ATCC NSCLC 110% | 786-0 renal 102% | COLO 205 colon 103% | DU-145 prostate 115% | MALME-3M melanoma 115% | MDA-MB-231 breast 117% | RXF 393 renal 123% | SF-268 CNS 108% | SF-295 CNS 133% | SF-539 CNS 109% | UACC-257 melanoma 109% | M14 melanoma 108%
active: K-562 leukemia 4.34%

CCN(CC)c1ccc(\C=N/N=C(N)/C(N)=N\N=C/c2ccc(N(CC)CC)cc2)cc1
inactive: NCI-H23 lung 94.9% | NCI-H226 lung 103% | NCI-H322M lung 105% | HOP-62 NSCLC 93.1% | NCI-H460 lung 109% | HOP-92 NSCLC 116% | NCI-H522 lung 92.2% | A549/ATCC NSCLC 104% | 786-0 renal 113% | COLO 205 colon 106% | DU-145 prostate 110% | K-562 leukemia 99.3% | MALME-3M melanoma 93.9% | MDA-MB-231 breast 112% | RXF 393 renal 109% | SF-268 CNS 105% | SF-295 CNS 98.9% | SF-539 CNS 107% | UACC-257 melanoma 104% | M14 melanoma 110%

CN1C(=O)/C(=C\c2c(Cl)cccc2Cl)c2ccccc21
inactive: NCI-H23 lung 90.7% | NCI-H226 lung 100% | NCI-H322M lung 96.5% | HOP-62 NSCLC 86.5% | NCI-H460 lung 103% | HOP-92 NSCLC 83.4% | NCI-H522 lung 83.3% | A549/ATCC NSCLC 88% | 786-0 renal 84.3% | COLO 205 colon 113% | DU-145 prostate 99.6% | K-562 leukemia 30.7% | MALME-3M melanoma 79% | MDA-MB-231 breast 87.2% | RXF 393 renal 85.1% | SF-268 CNS 87.2% | SF-295 CNS 86.3% | SF-539 CNS 87.1% | UACC-257 melanoma 87.2% | M14 melanoma 75.5%

N#CC1=C(c2ccccc2)Nc2c(c(-c3ccc(Cl)cc3)nn2-c2ccccc2)C12C(=O)Nc1ccc(Cl)cc12 (stereo not given)
inactive: NCI-H23 lung 92.1% | NCI-H226 lung 80.7% | NCI-H322M lung 91.3% | HOP-62 NSCLC 77.3% | NCI-H460 lung 71.2% | HOP-92 NSCLC 61.8% | NCI-H522 lung 72.2% | A549/ATCC NSCLC 54.7% | 786-0 renal 79.2% | COLO 205 colon 73% | DU-145 prostate 86.1% | K-562 leukemia 65.9% | MALME-3M melanoma 86.4% | MDA-MB-231 breast 58.8% | RXF 393 renal 49.8% | SF-268 CNS 55.3% | SF-295 CNS 56.5% | SF-539 CNS 85.2% | UACC-257 melanoma 73% | M14 melanoma 72.7%

O=c1[nH]c(-c2ccccc2)nc2sc3cc(O)ccc3c12
inactive: NCI-H23 lung 84.6% | NCI-H226 lung 79.6% | NCI-H322M lung 81.2% | HOP-62 NSCLC 105% | NCI-H460 lung 84.1% | HOP-92 NSCLC 94.8% | NCI-H522 lung 75.5% | A549/ATCC NSCLC 81.6% | 786-0 renal 79.3% | COLO 205 colon 110% | DU-145 prostate 83.6% | K-562 leukemia 25.9% | MALME-3M melanoma 74.1% | MDA-MB-231 breast 101% | RXF 393 renal 82.2% | SF-268 CNS 86.2% | SF-295 CNS 95.3% | SF-539 CNS 82.8% | UACC-257 melanoma 109% | M14 melanoma 75.2%

CCc1ccc(CCCC(=O)O)cc1
inactive: NCI-H23 lung 96.5% | NCI-H226 lung 95.1% | NCI-H322M lung 101% | HOP-62 NSCLC 87% | NCI-H460 lung 108% | HOP-92 NSCLC 91.1% | NCI-H522 lung 89.9% | A549/ATCC NSCLC 97.7% | 786-0 renal 95.4% | COLO 205 colon 112% | DU-145 prostate 102% | K-562 leukemia 98.9% | MALME-3M melanoma 107% | MDA-MB-231 breast 100% | RXF 393 renal 112% | SF-268 CNS 102% | SF-295 CNS 98.5% | SF-539 CNS 103% | UACC-257 melanoma 106% | M14 melanoma 94.2%

CCN(CC)Cc1cc(C=C2C(=O)NC(=S)NC2=O)cc(OC)c1O
inactive: NCI-H23 lung 98.1% | NCI-H226 lung 107% | NCI-H322M lung 103% | HOP-62 NSCLC 106% | NCI-H460 lung 104% | HOP-92 NSCLC 104% | NCI-H522 lung 104% | A549/ATCC NSCLC 109% | 786-0 renal 104% | COLO 205 colon 117% | DU-145 prostate 111% | K-562 leukemia 117% | MALME-3M melanoma 111% | MDA-MB-231 breast 103% | RXF 393 renal 115% | SF-268 CNS 101% | SF-295 CNS 102% | SF-539 CNS 101% | UACC-257 melanoma 106% | M14 melanoma 108%

COc1cc2c(c(OC)c1OC)CCC(c1cccc(C(=O)Nc3cccc(Cl)c3)c1)O2 (stereo not given)
inactive: NCI-H23 lung 85.8% | NCI-H226 lung 65.6% | NCI-H322M lung 51.7% | HOP-62 NSCLC 79.6% | NCI-H460 lung 85% | NCI-H522 lung 51.7% | A549/ATCC NSCLC 61.6% | 786-0 renal 79.8% | COLO 205 colon 76.7% | DU-145 prostate 81% | K-562 leukemia 38.2% | MALME-3M melanoma 75.2% | MDA-MB-231 breast 25.7% | RXF 393 renal 66.9% | SF-268 CNS 72.1% | SF-295 CNS 65% | SF-539 CNS 77.6% | UACC-257 melanoma 74.5% | M14 melanoma 62.1%
active: HOP-92 NSCLC 8.45%

Nc1cc(C(=O)NC[C@H]2CN(c3ccc(N4CCC(C(=O)O)CC4)cc3)C(=O)O2)ccc1Cl
inactive: NCI-H23 lung 95.1% | NCI-H226 lung 100% | NCI-H322M lung 107% | HOP-62 NSCLC 99% | NCI-H460 lung 103% | HOP-92 NSCLC 98.4% | NCI-H522 lung 92% | A549/ATCC NSCLC 98.5% | 786-0 renal 101% | COLO 205 colon 104% | DU-145 prostate 109% | K-562 leukemia 92.1% | MALME-3M melanoma 94% | MDA-MB-231 breast 94.2% | RXF 393 renal 112% | SF-268 CNS 98.4% | SF-295 CNS 103% | SF-539 CNS 93.7% | UACC-257 melanoma 98.8% | M14 melanoma 98.2%

Nc1n[nH]c2cccc(C#Cc3cccc(NC(=O)c4cc(F)cc(C(F)(F)F)c4)c3)c12
active: K-562 leukemia 9.27%
inactive: NCI-H23 lung 65.8% | NCI-H226 lung 46.6% | NCI-H322M lung 93.9% | HOP-62 NSCLC 95.2% | NCI-H460 lung 77.8% | HOP-92 NSCLC 39.1% | NCI-H522 lung 62.6% | A549/ATCC NSCLC 84.4% | 786-0 renal 86.4% | COLO 205 colon 83.7% | DU-145 prostate 97.9% | MALME-3M melanoma 53% | MDA-MB-231 breast 48.1% | RXF 393 renal 62.8% | SF-268 CNS 73.6% | SF-295 CNS 81.3% | SF-539 CNS 44% | UACC-257 melanoma 88.5% | M14 melanoma 41.9%

O=[N+]([O-])c1ccc(O)cc1Br
inactive: NCI-H23 lung 95.1% | NCI-H226 lung 93.2% | NCI-H322M lung 105% | HOP-62 NSCLC 92.4% | NCI-H460 lung 104% | HOP-92 NSCLC 44.8% | NCI-H522 lung 90.7% | A549/ATCC NSCLC 103% | 786-0 renal 99.8% | COLO 205 colon 108% | DU-145 prostate 103% | K-562 leukemia 93% | MALME-3M melanoma 102% | MDA-MB-231 breast 95.4% | RXF 393 renal 107% | SF-268 CNS 99.6% | SF-295 CNS 89.4% | SF-539 CNS 91.6% | UACC-257 melanoma 108% | M14 melanoma 96.2%

CSc1nc2ncc([N+](=O)[O-])c(=O)n2[nH]1
inactive: NCI-H23 lung 104% | NCI-H226 lung 97% | NCI-H322M lung 110% | HOP-62 NSCLC 98.8% | NCI-H460 lung 103% | HOP-92 NSCLC 52.4% | NCI-H522 lung 93.8% | A549/ATCC NSCLC 101% | 786-0 renal 108% | COLO 205 colon 119% | DU-145 prostate 110% | K-562 leukemia 104% | MALME-3M melanoma 101% | MDA-MB-231 breast 108% | RXF 393 renal 105% | SF-268 CNS 98.8% | SF-295 CNS 96.6% | SF-539 CNS 100% | UACC-257 melanoma 105% | M14 melanoma 98.4%

C#CCOC(=O)/C=C/c1cn(-c2ccccc2)nc1-c1ccc(OC)cc1
inactive: NCI-H23 lung 89.1% | NCI-H226 lung 81.6% | NCI-H322M lung 99.4% | HOP-62 NSCLC 93% | NCI-H460 lung 95.1% | HOP-92 NSCLC 60.8% | NCI-H522 lung 50% | A549/ATCC NSCLC 77.5% | 786-0 renal 98.9% | COLO 205 colon 121% | DU-145 prostate 95.1% | K-562 leukemia 16.8% | MALME-3M melanoma 107% | MDA-MB-231 breast 57.1% | RXF 393 renal 73.7% | SF-268 CNS 87.9% | SF-295 CNS 94.1% | SF-539 CNS 89.4% | UACC-257 melanoma 87.5% | M14 melanoma 98.8%

C=CC[Se]C(=O)Cc1c(C)n(C(=O)c2ccc(Cl)cc2)c2ccc(OC)cc12
active: NCI-H23 lung -18.2% | NCI-H226 lung -20.5% | NCI-H322M lung -29.5% | HOP-62 NSCLC -16.6% | NCI-H460 lung -6.72% | HOP-92 NSCLC -21.6% | NCI-H522 lung 8.54% | A549/ATCC NSCLC -5.21% | 786-0 renal -50.5% | COLO 205 colon -32.1% | DU-145 prostate -35.6% | MALME-3M melanoma -23.4% | MDA-MB-231 breast -56% | RXF 393 renal -57.5% | SF-295 CNS -28.8% | SF-539 CNS -89.5% | UACC-257 melanoma -34.8% | M14 melanoma -35.4%
inactive: K-562 leukemia 25.9% | SF-268 CNS 15.3%
